Shown are actives, neighbours in structure and some others; about 19% of the full set was active somewhere.
DT40 TDP1 CPT = growth inhibition of DT40 Tdp1-/-;hTDP1 cells with camptothecin (screen for TDP1 inhibitors) | Potency, µM (doses to about 46.2 µM), inactives show at the highest dose activity change, negative = growth inhibition, most hits filed as inhibitors | actives 12% (n = 420,000) | AID 686979 | chicken DT40 Tdp1-/-;hTDP1 cells + 20 nM CPT, ATP luminescence, 48 h; further: potency means the concentration at half of the fitted maximal effect; nearly all actives have a fitted effect of over 55% in size
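Chicken DT40 Tdp1-/- cells complemented with human TDP1, 400 cells/well, exposed to compounds plus 20 nM camptothecin for at least 48 h at 37 C; viability read as ATP content by CellTiter-Glo luminescence.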
IL-1B inflam inh = inhibitors of inflammasome signaling (IL-1 beta secretion); THP-1 LPS/ATP IL-1B secretion, AlphaLISA, 16 h; active compounds read low; AID 743279; actives 4.7% (n = 360,000); activity change, % at 57.5 µM; in the data active means activity change below about -50%; inconclusive means mostly about -30% to -49%
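THP-1 cells pretreated 1 hr with compounds (up to 57.5 uM final), then stimulated with LPS (250 ng/mL final) plus ATP (1.25 mM final); secreted IL-1B measured by AlphaLISA after 16 hr, decreased signal indicating inhibition.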
HT1080 IDH1KD tx = toxicity to HT-1080 IDH1 knockdown cells (counter line); Potency, µM (titrated, usually from 46.1 µM), for inactives: at the top dose activity, negative = toxicity, most hits filed as cytotoxic; HT-1080 IDH1 knockdown viability, ATP luminescence, 48 h; actives 2% (n = 360,000); AID 686971;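 further: potency means the concentration at half of the fitted maximal effect; 0% = DMSO wells and -100% = cell-free medium wells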
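IDH1KD HT-1080 cells, 750/well, RPMI + 5% FBS; compound pinned after 2 h settling; 48 h, 37 °C; CellTiter-Glo luminescence; % activity normalised to DMSO and no-cell wells; curves fitted, classed by r2 and efficacy.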
HT1080NT lethal = kills 2HG-producing HT-1080-NT fibrosarcoma cells. Potency, µM (doses to about 46.1 µM), for the others: at the highest dose activity, negative = less viability, usual class: cytotoxic. HT-1080-NT fibrosarcoma viability, CellTiter-Glo ATP luminescence, 48 h. actives 1.6% (n = 360,000). AID 686970;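 further: NT is the 2HG producing partner of a matched IDH1 knockdown line; potency means the concentration at half of the fitted maximal effect; 0% = DMSO-treated cells and -100% = media-only wells without cells; nearly all actives have a fitted effect of over 55% in size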
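750 cells/well, RPMI + 5% FBS; 2 h settle, compound pin-transfer, 48 h at 37 degrees C. CellTiter-Glo 10 min RT, luminescence. Normalized to DMSO and media-only wells.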
ELG1 DNA repair = blocks ELG1-dependent DNA repair in HEK293T cells | HEK293T ELG1-luciferase reporter, luminescence, 16 h; DNA damage induced by 5-fluorouridine | actives 2.3% (n = 330,000) | Potency, µM (doses to about 46.1 µM), for inactives: at the highest dose activity change, negative = inhibition, usual class: inhibitors; further: potency means the concentration at half of the fitted maximal effect; nearly all actives have a fitted effect of over 55% in size
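Overnight (16 hr) co-exposure of 2,000 cells/well to 5-fluorouridine and compound at 37 °C preceded detection. Luciferase was quantified via ONE-Glo luminescence; loss of signal denotes inhibition.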
TDP1 cell noCPT = qHTS for Inhibitors of human tyrosyl-DNA phosphodiesterase 1 (TDP1): qHTS in cells in absence of CPT; DT40 Tdp1-/- hTDP1 cells, no CPT, ATP luminescence, 48 h; Potency, µM (series often up to 46.2 µM), for the others: at the top dose activity change, negative = growth inhibition, actives largely listed as inhibitors; actives 15% (n = 420,000); AID 686978, 2013; further: potency means the concentration at half of the fitted maximal effect; nearly all actives have a fitted effect of over 55% in size
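Camptothecin absent (DMSO only). Human TDP1-complemented DT40 knockout cells, 400 cells/well, 37 °C for minimum 48 hr; ATP measured via CellTiter-Glo, 30 min dark incubation, luminescence.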
Active calls of the source: *; ? = inconclusive; / = not tested or not shown; [ ] = dose if it differs, or a comment. Unless noted, the call rests on the fitted dose curve; in most records, active means well fitted curve in the direction sought with a large enough effect; inconclusive means small, poorly fitted or top-dose-only effect, or another doubt; inactive means no such curve, though single readings can be large; an effect the other way counts as inactive or inconclusive. Unless noted, on the % scale 0 is the no-effect control and ±100 the full control effect.

SMILES	DT40 TDP1 CPT	IL-1B inflam inh	HT1080 IDH1KD tx	HT1080NT lethal	ELG1 DNA repair	TDP1 cell noCPT
COc1ccc2c(c1)CCc1c(C(=O)Nc3c(C)nn(Cc4ccc(C)cc4)c3C)noc1-2	10.3µM*	/	/	/	/	9.2µM*
CCCCN(C(=O)c1ccccc1Cl)C(CC(C)C)c1nc2ccccc2[nH]1 (stereo unspecified)	20.6µM*	9.2	?	?	/	?
COc1cc(/C=N\NC(=O)C2COc3ccccc3O2)cc(OC)c1O (stereo unspecified)	-0.4%	-70.8*	-2.5%	-3.4%	-0.3%	-3.0%
CCc1ccc(N2C(=O)C(Cl)=C(N3CCOCC3)C2=O)cc1	?	-4.6	-4.6%	8.4%	11.8%	-24.9%
Cc1sc2nc(C(C)C)nc(SCC(=O)N3CCOCC3)c2c1C	-27.1%	25.6	-18.2%	-3.1%	?	?
CCC(=O)N1CCC1(C)C(=O)Nc1ccc(C)c(C)c1 (stereo unspecified)	-11.9%	13.4	-1.0%	10.0%	/	-5.2%
COc1ccc(S(=O)(=O)NCCc2sc(-c3cccc(F)c3)nc2C)cc1	16.4µM*	/	/	/	/	20.6µM*
CCOC(=O)CSc1nc2cc(OC)ccc2cc1C#N	16.4µM*	4.3	-12.7%	-6.1%	?	23.1µM*
CCCC(=O)N1CCCC(C(=O)c2cccc(OC(C)C)c2)C1 (stereo unspecified)	?	2.6	1.4%	6.5%	/	?
CC(C)CCn1c(SCC(=O)c2ccccc2)nc2c1c(=O)[nH]c(=O)n2C	?	21.4	-1.2%	-0.3%	/	-35.8%
Cc1cccc(OCC(=O)NCc2ccc3c(c2)CCN3C(=O)c2ccccc2)c1	?	/	/	/	/	23.1µM*
CNC(=S)N/N=C/c1ccc(C(C)C)cc1	13µM*	-11.3	?	2.1%	/	7.31µM*
CCCCC(CC)CNC(=O)CC1Nc2c3ccccc3nc(=S)n2C1=O (stereo unspecified)	-10.7%	19.6	-5.5%	0.9%	4.9%	-16.1%
O=C(NCCN1CCOCC1)c1ccccc1N1C(=O)[C@@H]2Cc3c([nH]c4ccccc34)C(c3ccc(F)cc3)N2C1=O (stereo partly specified)	14.6µM*	8.2	-3.1%	2.4%	5.17µM*	?
CCCC(=O)NC(c1cccs1)c1cc(Cl)c2cccnc2c1O (stereo unspecified)	5.17µM*	88.9	?	-28.0%	5.3%	2.91µM*
CCOC(=O)C1=CC[C@@H](c2ccc(F)cc2)N(S(=O)(=O)c2ccc(C)cc2)[C@H]1c1ccccc1	16.4µM*	18.4	4.6%	9.7%	/	23.1µM*
O=C(c1cccc(S(=O)(=O)N2CCOCC2)c1)N(CCO)Cc1ccccc1	-22.9%	-13.4	9.5%	7.5%	14.9%	0.2%
CC(=O)Nc1ccccc1-c1nc2ccccc2n(Cc2cccc(Br)c2)c1=O	-3.8%	/	/	/	/	?
CN(C)c1nc(-c2ccoc2)nc2ccccc12	-14.0%	/	/	/	/	-25.1%
Cc1cc2c(Nc3cccc(O)c3)ncnc2s1	?	18.6	10.2%	0.4%	4.6%	?
CCCCCCCCN1C(=O)[C@H](CC(=O)NCc2cccc(C(F)(F)F)c2)C[C@@]2(C(=O)OCC)CCCC=C12	?	-52.6*	14.6µM*	-27.0%	/	?
N#CCSc1nnc(SCC#N)s1	-2.9%	-71.3*	-18.4%	-19.3%	24.3%	5.1%
CCc1ccc(NC(=O)C(=O)NCCN2CCN(C(=O)c3ccc(OC)cc3)CC2)cc1	?	-5.2	-12.6%	-2.7%	/	13µM*
CSCCC(NC(=O)c1ccccc1Cl)C(=O)N(C)Cc1cccs1 (stereo unspecified)	10.1%	2.7	3.0%	2.3%	1.1%	?
CCC(c1nc2ccccc2[nH]1)N(CCCn1ccnc1)C(=O)c1ccc(C(F)(F)F)cc1 (stereo unspecified)	?	-1.2	-12.8%	8.0%	/	-19.8%
SMILES	DT40 TDP1 CPT	IL-1B inflam inh	HT1080 IDH1KD tx	HT1080NT lethal	ELG1 DNA repair	TDP1 cell noCPT
Cc1ccc(S(=O)(=O)c2cc3c(=O)n4cccc(C)c4nc3n(CC3CCCO3)c2=N)cc1C (stereo unspecified)	5.8µM*	21.4	-0.8%	-3.2%	1.8%	6.51µM*
O=C(CSc1nc2ccccc2c(=O)n1-c1ccccc1Cl)NC1CCS(=O)(=O)C1 (stereo unspecified)	-23.9%	3.5	-11.2%	-5.8%[9.24 µM]	6.5%	-5.2%
CC(C)(C)c1cc(CNC(=O)C2CCC(=O)N(Cc3ccccc3F)C2)[nH]n1 (stereo unspecified)	4.7%	-4.7	6.2%	2.5%	/	5.9%
O=C(C1=C[C@@H](c2ccc(C(F)(F)F)cc2)C[C@@H](OCc2ccc(CO)cc2)O1)N1CCN(Cc2ccccc2)CC1	?	-60.1*	-29.7%	-29.8%	-8.2%	?
C#CCOCC1CN(C)C(=O)O1 (stereo unspecified)	-1.1%	-11.9	-1.1%	0.3%	/	2.3%
CC(C)c1ccc(CN2CCC2(C)C(=O)Nc2cnc3ccccc3c2)cc1 (stereo unspecified)	18.4µM*	-0.7	?	?	/	25.9µM*
Cc1ccc(NC(=O)c2noc3c2CCc2ccccc2-3)cc1	-9.3%	-4.1	-1.2%	-1.8%	?	-13.8%
COc1ccc(C(=O)C[n+]2ccccc2C)cc1	16.4µM*	6.6	-0.6%	-5.6%	10.6%	20.6µM*
O=C(Nc1ccc2nn(-c3ccccc3)nc2c1)c1cccnc1	?	?	0.1%	1.1%	?	16.4µM*
CCN(c1ccc(OC)cc1)S(=O)(=O)c1ccc2c(c1)CC(C)N2C(=O)C1CC1 (stereo unspecified)	20.6µM*	?	-12.1%	-6.1%	?	18.4µM*
COc1cc2c(cc1OC)C(COc1ccc(F)cc1)N(C(=O)c1cccc(F)c1)CC2 (stereo unspecified)	16.4µM*	/	/	/	/	?
CCC(C)(C)C1CCc2[nH]nc(C(=O)NCc3ccccn3)c2C1 (stereo unspecified)	14.6µM*	15.2	2.7%	4.2%	-17.2%	23.1µM*
O=[N+]([O-])c1ccc(O)c(/C=N/Nc2nc3ccccc3[nH]2)c1	4.11µM*	31.5	?	?	?	2.06µM*
COc1ccccc1-c1nnc(-c2ccc(N3CCOCC3)cc2)o1	?	?	6.1%	3.8%	?	20.6µM*
